Seven molecules from PubChem BioAssay (Tox21) can be followed below.

Each structure is given as a SMILES string. Values joined by “and” are separate entries in the source; they are usually repeats but may differ in a detail not shown here. Equal entries are not always repeated. Results filed as inconclusive are left out. Active and inactive are the calls of the source. Unless noted, calls come from the whole dose curve.

Test [1] can be described thus: Nuclear factor erythroid 2-related factor 2/antioxidant responsive element (Nrf2/ARE) small molecule agonists: qHTS cell viability counter screen in human keratinocytes (AID 1919968; active = well fitted curve in the direction sought with a large enough effect in the repeat runs; an effect the other way counts as inactive or inconclusive; note: nearly all actives have a fitted effect of over 55% in size; note: potency is the fitted concentration of half-maximal effect). In outline:
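Viability counter-screen: KeratinoSens reporter cells, DMSO-delivered compounds, 23 h at 37 C, CellTiter-Fluor fluorescence.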
(In general: Quantitative high-throughput screening tests each substance at several concentrations.)

Test [2] is described as follows: Nuclear factor erythroid 2-related factor 2/antioxidant responsive element (Nrf2/ARE) small molecule agonists: luciferase reporter gene qHTS assay in human keratinocytes (AID 1919969; note: nearly all actives have a fitted effect of over 35% in size; note: potency is the fitted concentration of half-maximal effect). (In a reporter assay the amount or activity of a reporter protein is the signal.)
In test [3] the target is Gonadotropin-releasing hormone receptor (Homo sapiens) (UniProt P30968). Kind of test: Human gonadotropin-releasing hormone receptor (GnRHR) small molecule agonists, calcium flux assay in GnRHR-HEK293 cells (AID 1920063). Note: nearly all actives have a fitted effect of over 35% in size. In outline: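 Tox21-format agonist screen using human GnRHR-expressing HEK293 cells and a fluorescent calcium dye; kinetic 3-min fluorescence reading after compound addition, 15-point concentration series run in triplicate.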
(In general: Calcium flux is commonly read through the fluorescence of an indicator in the cells.)

The target of test [4] is KiSS-1 receptor (Homo sapiens) (UniProt Q969F8). Kind of test: Human kisspeptin (KISS1R) small molecule agonists, calcium flux assay in KISS1R-HEK293 cells (AID 1920064; active = well fitted curve in the direction sought with a large enough effect in the repeat runs; an effect the other way counts as inactive or inconclusive). In outline:
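Intracellular calcium mobilization in KISS1R-HEK293 cells was recorded by fluorescence (Ex/Em 480/540) for 3 min following compound addition to cells pre-loaded 1 h with calcium dye.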

Test [5] can be described thus: G protein-coupled receptor (GPCR) small molecule agonists, calcium flux assay: HEK293 wild type cell line counter screen (AID 1920065). In outline: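 In this agonist-mode screen, ATP is the positive control and DMSO the vehicle. Cells grow 18 h before a 1 h dye incubation at 37 C; signal is taken at Ex/Em 480/540 over 3 min.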
Test [6] is described as follows: p53 small molecule agonists, cell-based qHTS assay with human liver microsomes (AID 1963577). In outline: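 p53RE-bla reporter cells were pre-incubated 5 h at 37 C, then treated with compounds plus human liver microsomes (0.5 mg/mL final) and NADPH (0.5 mg/mL final) for 16 h at 37 C. Beta-lactamase activity was read by LiveBLAzer fluorescence after 2 h at room temperature.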

Test [7] in a line: p53 small molecule agonists, cell-based qHTS assay with rat liver microsomes (AID 1963578). In outline:
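p53RE-bla cells were exposed to compounds together with rat liver microsomes (0.5 mg/mL final) and NADPH (0.5 mg/mL final) for 16 h at 37 C, then read by LiveBLAzer beta-lactamase fluorescence after 2 h at room temperature.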

A short description of test [8]: p53 small molecule agonists, cell-based qHTS assay with human liver microsomes: qHTS cell viability counter screen (AID 1963579). Note: nearly all actives have a fitted effect of over 45% in size. Note: potency is the fitted concentration of half-maximal effect. In outline: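 p53RE-bla cells (4,000/well) were pre-incubated 5 h at 37 C, then given compounds in DMSO plus human liver microsomes (0.5 mg/mL final) and NADPH (0.5 mg/mL final) for 16 h at 37 C. Viability was read by CellTiter-Glo luminescence.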

Test [9] can be described thus: p53 small molecule agonists, cell-based qHTS assay with rat liver microsomes: qHTS cell viability counter screen (AID 1963580). Note: nearly all actives have a fitted effect of over 45% in size. Note: potency is the fitted concentration of half-maximal effect. In outline: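 p53RE-bla HCT-116 cells were exposed 16 h at 37 C to compounds with rat liver microsomes (0.5 mg/mL) and NADPH (0.5 mg/mL). Viability was measured in the same wells as ATP content by CellTiter-Glo luminescence.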
A short description of test [10]: p53 small molecule agonists, cell-based qHTS assay: qHTS cell viability counter screen (AID 1963581). Note: nearly all actives have a fitted effect of over 45% in size. Note: potency is the fitted concentration of half-maximal effect. In outline: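 Compounds are pinned onto HCT-116 p53RE-bla cells and left 16 h at 37 C. Following the reporter FRET read, ATP is quantified by CellTiter-Glo luminescence after 30 min at room temperature.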
Test [11] addresses 5-hydroxytryptamine receptor 2A (Homo sapiens) (UniProt P28223). Kind of test: 5-hydroxytryptamine receptor 2A (HTR2A) small molecule agonists, cell-based qHTS assay (AID 1963587). Note: nearly all actives have a fitted effect of over 30% in size. In outline: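 CHO cells stably expressing human HTR2A, plated 18 h, loaded with calcium dye 1 h at 37 C. Agonist mode: compounds added and intracellular calcium fluorescence recorded kinetically for 2 min at 1 sec intervals.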

The target of test [12] is Muscarinic acetylcholine receptor M1 (Homo sapiens) (UniProt P11229). Kind of test: Cholinergic receptor muscarinic 1 (CHRM1) small molecule antagonists, cell-based qHTS assay (AID 1963588). Note: nearly all actives have a fitted effect of over 40% in size. In outline:
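CHRM1-CHO calcium-flux assay, antagonist mode. Cells were seeded 18 h, dye-loaded 1 h at 37 C and given compound for 5 min at RT, then acetylcholine was added at 50nM. FDSS fluorescence was read 3 min; 15 concentrations, three runs.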

The target is the same in test [13]. Kind of test: Cholinergic receptor muscarinic 1 (CHRM1) small molecule agonists, cell-based qHTS assay (AID 1963589). Note: nearly all actives have a fitted effect of over 35% in size. In outline: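 Stable CHRM1-CHO cells (human receptor) were incubated 18 h, dye-loaded for 1 h at 37 C and exposed to test compounds for agonist activity, with calcium-dependent fluorescence followed kinetically.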
Test [14] is described as follows: cAMP Responsive Elements (CRE) small molecule antagonists, cell-based qHTS assay (AID 1963591; active = well fitted inhibition curve with a large enough effect in the signal ratio in the repeat runs, not every such curve was filed as active; the % refers to the signal ratio; note: potency is the fitted concentration of half-maximal effect). In outline: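 qHTS in CRE-bla HEK 293T cells: compound in DMSO, then 0.25 uM NKH477 (final), 3 h at 37 °C/5% CO2; beta-lactamase FRET read-out after 2 h substrate incubation.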
Test [15] addresses Beta-2 adrenergic receptor (Homo sapiens) (UniProt P07550). Kind of test: Adrenergic beta2 receptor (ADRB2) small molecule antagonists, cell-based qHTS assay (AID 1963592). Note: series mostly up to about 92 µM; nearly all actives have a fitted effect of over 50% in size. In outline:
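Cells (CHO, stable ADRB2 overexpression) incubated 18-20hr at 37C; compounds added from DMSO; agonist mix (1nM isoproterenol, 100uM IBMX, 25uM Ro-20-1724) added; 0.5hr RT; d2-cAMP and anti-cAMP-cryptate added; 1hr RT; 665/615 nm read.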

For test [16] the target is unchanged. Kind of test: Adrenergic beta2 receptor (ADRB2) small molecule agonists, cell-based qHTS assay (AID 1963593).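 Note: CHO cells stably overexpressing human ADRB2.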 In outline: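 CHO cells stably over-expressing ADRB2 were plated overnight at 37C, then dosed with compounds plus a stimulation mix containing 100uM IBMX and 25uM Ro-20-1724 for 0.5hr at room temperature. cAMP was measured by HTRF competition, 1hr.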

The target of test [17] is D(2) dopamine receptor (Homo sapiens) (UniProt P14416). Kind of test: Dopamine D2 receptor (DRD2) small molecule agonists, cell-based qHTS assay (AID 1963594). Note: nearly all actives have a fitted effect of over 35% in size. In outline: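 HEK293 cells stably expressing human DRD2, pre-treated with PDE inhibitor Ro20-1724 (0.1 mM final) and compound 10 min at room temperature, then stimulated with NKH477 (200nM […]) for 30 min. cAMP read by HTRF (665/620 nm).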

For test [18] the target is unchanged. Kind of test: Dopamine D2 receptor (DRD2) small molecule antagonists, cell-based qHTS assay (AID 1963595; active = well fitted inhibition curve with a large enough effect in the signal ratio in the repeat runs, with a control signal flat; the % refers to the signal ratio). In outline: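 Cells were plated and grown for 24 h at 37 °C. Ro20-1724 (0.1 mM final) went in first, then compound for 10 min. NKH477 (200 nM) with quinpirole (12 nM) followed for 30 min at RT, then HTRF detection reagents for 1 h.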
The nature of test [19]: p53 small molecule agonists, cell-based qHTS assay (AID 1963582; active = well fitted activation curve with a large enough effect in the signal ratio in the repeat runs, not every such curve was filed as active; the % refers to the signal ratio). In outline: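 Agonist activity was scored from beta-lactamase FRET fluorescence in p53RE-bla cells treated 16 h at 37 C with compounds in DMSO, substrate incubation being 2 h at room temperature.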
Test [20] is described as follows: cAMP Responsive Elements (CRE) small molecule agonists, cell-based qHTS assay (AID 1963590). In outline: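 FRET-based beta-lactamase readout (LiveBLAzer B/G, 2 h RT) quantified CRE activation in HEK 293T CRE-bla cells after 3 h treatment with DMSO-dissolved compounds.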

Gonadotropin-releasing hormone receptor (Homo sapiens), sequence (P30968 whole entry, looked up): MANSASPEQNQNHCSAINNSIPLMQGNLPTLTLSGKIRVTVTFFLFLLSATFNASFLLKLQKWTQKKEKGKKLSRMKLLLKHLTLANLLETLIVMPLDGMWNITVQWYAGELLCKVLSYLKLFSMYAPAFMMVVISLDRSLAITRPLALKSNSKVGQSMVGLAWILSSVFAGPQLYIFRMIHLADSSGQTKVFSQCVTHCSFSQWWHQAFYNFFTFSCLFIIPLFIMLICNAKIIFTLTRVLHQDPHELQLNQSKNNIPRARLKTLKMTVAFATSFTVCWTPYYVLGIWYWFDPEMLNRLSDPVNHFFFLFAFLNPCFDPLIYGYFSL
Muscarinic acetylcholine receptor M1 (Homo sapiens), sequence (P11229 whole entry, looked up): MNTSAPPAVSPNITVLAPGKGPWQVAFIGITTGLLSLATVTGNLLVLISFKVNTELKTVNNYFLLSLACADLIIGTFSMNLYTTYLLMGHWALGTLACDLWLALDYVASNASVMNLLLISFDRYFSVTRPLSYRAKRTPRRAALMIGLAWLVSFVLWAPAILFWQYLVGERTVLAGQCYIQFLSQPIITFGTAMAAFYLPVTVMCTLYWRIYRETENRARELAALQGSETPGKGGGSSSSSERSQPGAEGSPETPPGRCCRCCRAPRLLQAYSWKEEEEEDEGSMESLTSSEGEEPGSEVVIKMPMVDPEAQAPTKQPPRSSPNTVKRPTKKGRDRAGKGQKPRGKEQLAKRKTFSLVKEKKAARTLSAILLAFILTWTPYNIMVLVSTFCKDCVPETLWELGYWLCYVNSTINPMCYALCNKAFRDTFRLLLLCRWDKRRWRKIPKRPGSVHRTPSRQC
KiSS-1 receptor (Homo sapiens), sequence (Q969F8 whole entry, looked up): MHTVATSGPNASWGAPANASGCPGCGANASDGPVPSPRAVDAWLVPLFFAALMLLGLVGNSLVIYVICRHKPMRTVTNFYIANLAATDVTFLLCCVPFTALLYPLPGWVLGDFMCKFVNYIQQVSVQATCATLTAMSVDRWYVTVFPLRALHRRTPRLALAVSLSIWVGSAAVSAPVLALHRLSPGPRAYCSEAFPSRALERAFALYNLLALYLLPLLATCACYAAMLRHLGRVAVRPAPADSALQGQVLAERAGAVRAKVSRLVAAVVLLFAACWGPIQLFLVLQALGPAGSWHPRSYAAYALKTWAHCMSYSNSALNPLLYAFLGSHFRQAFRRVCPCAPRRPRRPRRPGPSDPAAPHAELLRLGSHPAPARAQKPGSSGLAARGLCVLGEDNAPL
D(2) dopamine receptor (Homo sapiens), sequence (P14416 whole entry, looked up): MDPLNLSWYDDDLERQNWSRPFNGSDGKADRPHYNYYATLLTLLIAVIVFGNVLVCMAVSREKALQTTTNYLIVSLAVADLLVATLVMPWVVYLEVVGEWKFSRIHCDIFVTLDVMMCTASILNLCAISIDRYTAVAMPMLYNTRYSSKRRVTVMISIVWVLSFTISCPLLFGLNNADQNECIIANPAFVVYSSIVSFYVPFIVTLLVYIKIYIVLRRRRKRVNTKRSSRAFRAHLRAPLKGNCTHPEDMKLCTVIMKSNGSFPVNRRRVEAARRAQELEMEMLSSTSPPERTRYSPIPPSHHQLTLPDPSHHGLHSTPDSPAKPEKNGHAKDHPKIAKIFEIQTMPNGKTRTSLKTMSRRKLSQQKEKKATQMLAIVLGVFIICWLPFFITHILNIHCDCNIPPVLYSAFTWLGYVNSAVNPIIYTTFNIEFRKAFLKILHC
5-hydroxytryptamine receptor 2A (Homo sapiens), sequence (P28223 whole entry, looked up): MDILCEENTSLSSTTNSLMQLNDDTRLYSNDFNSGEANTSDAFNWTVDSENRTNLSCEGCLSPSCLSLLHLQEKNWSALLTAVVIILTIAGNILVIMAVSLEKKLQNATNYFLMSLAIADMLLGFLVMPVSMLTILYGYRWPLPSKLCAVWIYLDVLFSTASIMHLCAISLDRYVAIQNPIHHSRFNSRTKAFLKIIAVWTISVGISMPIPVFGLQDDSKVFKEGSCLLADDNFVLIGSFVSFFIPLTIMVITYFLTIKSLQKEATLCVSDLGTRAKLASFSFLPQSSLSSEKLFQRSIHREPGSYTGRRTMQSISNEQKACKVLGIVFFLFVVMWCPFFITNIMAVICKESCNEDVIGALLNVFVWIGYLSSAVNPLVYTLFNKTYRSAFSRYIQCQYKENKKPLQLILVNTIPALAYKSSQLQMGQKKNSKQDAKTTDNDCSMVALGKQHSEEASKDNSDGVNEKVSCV
Beta-2 adrenergic receptor (Homo sapiens), sequence (P07550 whole entry, looked up): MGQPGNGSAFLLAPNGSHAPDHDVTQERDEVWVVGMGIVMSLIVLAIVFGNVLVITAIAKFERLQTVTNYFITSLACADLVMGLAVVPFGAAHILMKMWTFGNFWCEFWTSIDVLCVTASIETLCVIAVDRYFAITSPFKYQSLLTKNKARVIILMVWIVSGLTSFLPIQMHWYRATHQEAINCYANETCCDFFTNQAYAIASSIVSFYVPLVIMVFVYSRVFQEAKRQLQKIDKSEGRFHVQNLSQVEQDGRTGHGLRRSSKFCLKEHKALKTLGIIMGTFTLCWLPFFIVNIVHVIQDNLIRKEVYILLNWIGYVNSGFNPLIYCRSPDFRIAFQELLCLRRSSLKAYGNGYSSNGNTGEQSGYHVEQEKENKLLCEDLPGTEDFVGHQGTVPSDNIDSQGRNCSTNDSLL

Take `CCCCC(CC)COC(=O)c1ccc(O)cc1` (stereo not drawn): the Potency was 27.2 µM (active) and 30.6 µM (active) in test [1]; 40.8 µM (active) in test [8]; 45.8 µM (active) in test [9]; 40.6 µM (active) in test [10]; 40.3 µM (active) in [14]. In addition, the Potency result in test [2], in test [3], in test [4], in [5], in test [6] and in test [7] was “inactive” each time. In addition, the Potency result in test [11], in test [12], in test [13], in test [15], in [16] and in [17] was “inactive” each time. Moreover, the Potency entry in test [18] is “inactive”.
As for `Cc1ccc(-c2ccccc2)cc1`, the Potency result in [1], in test [2], in [3], in test [4], in [5] and in test [6] was “inactive” throughout. The Potency entry in test [7], in [8], in test [9], in test [19], in test [11] and in test [12] was “inactive” throughout. Also, the Potency entry in [13], in test [20], in test [14], in test [15], in test [16] and in test [17] was “inactive” in each case. Also, the Potency result in [18] is “inactive”.
With `O=C(O)CC(=O)O`, the Potency result in test [1], in [2], in test [3], in test [4], in test [5] and in test [6] was “inactive” throughout. The Potency result in test [7], in [8], in [9], in test [10], in test [11] and in test [12] was “inactive” each time. Moreover, the Potency entry in test [13], in test [20], in [14], in test [15], in test [17] and in test [18] was “inactive” in each case.
In the case of `CCCCC/C=C/C=C/C=O`, the Potency result in test [1], in test [3], in test [4], in test [5], in [6] and in test [7] was “inactive” in each case. In addition, the Potency result in [8], in [9], in [19], in test [11], in [12] and in [13] was “inactive” each time. The Potency entry in test [20], in test [14], in test [15], in [16], in test [17] and in test [18] was “inactive” each time. The Potency in test [2] was 61.1 µM (active).
As to `CC1=C(O)C(=O)OC1C` (stereo not drawn), the Potency entry in [1], in test [2], in [3], in test [4], in test [5] and in [6] was “inactive” each time. For the same molecule, the Potency entry in [7], in [8], in [9], in test [19], in test [11] and in test [12] was “inactive” each time. Besides, the Potency result in test [13], in test [20], in [14], in test [15], in [16] and in test [17] was “inactive” each time. For the same molecule, the Potency entry in test [18] was “inactive”.
As for `Nc1ncnc2c1ncn2Cc1c(F)cccc1Cl`, the Potency entry in [1], in [2], in test [3], in test [4], in [5] and in test [6] was “inactive” throughout. Further, the Potency entry in [7], in [8], in test [9], in [10], in test [11] and in test [12] was “inactive” throughout. Moreover, the Potency result in test [13], in test [20], in test [14] and in test [16] was “inactive” each time.
With `NC(=O)c1ccccc1N`, the Potency result in test [1], in test [2], in test [3], in test [4], in test [5] and in [6] was “inactive” throughout. In addition, the Potency result in test [7], in test [8], in test [9], in test [19], in [11] and in [12] was “inactive” each time. Moreover, the Potency result in test [13], in test [20], in test [14], in test [15], in test [16] and in test [17] was “inactive” in each case. Also, the Potency result in [18] is “inactive”.
